From PubChem BioAssay (NCATS)
A number with no mark means an inactive call. Results filed as inconclusive are left out. Entries that show only a call come without a potency. Activity calls are given as the source filed them. Unless noted, calls follow the shape of the dose curve; as a rule, active = well fitted curve in the direction sought with a large enough effect; inconclusive = small, poorly fitted or top-dose-only effect, or another doubt; inactive = no such curve, though single readings can be large; an effect the other way counts as inactive or inconclusive.

Legend:
[1] = KB-3-1 P-gp reporter qHTS against the NCATS DSHEA and TCM libraries (AID 1919975)
Method in brief: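 KB-3-1 parental line, 1536-well qHTS: cells seeded, ~4 h attachment, pintool compound addition, ~72 h at 37C, then CellTiter-Glo, 30 min RT, luminescence. Concentration-response format.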

[2] = qHTS Counterscreen for compound interference against the NCATS DSHEA and TCM libraries (AID 1919978); details: firefly luciferase detection reagent interference, luminescence;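 also: compounds preincubated with 1 µM D-luciferin or buffer before detection reagent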
Method in brief: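 Compounds, titrated from 19.5 nM to 39.8 uM final, were pinned onto 1 uM D-luciferin or plain 100 mM potassium phosphate. After 15 min at room temperature, luciferin detection reagent was added for 30 min before the luminescence read.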

[3] = biological target: Nuclear receptor subfamily 1 group I member 2 (Homo sapiens) (UniProt O75469); experiment: Dual reporter qHTS for antagonist of Pregnane X Receptor (hPXR) against the NCATS DSHEA and TCM libraries: Luminescence Readout (AID 1920060)
Chain of Nuclear receptor subfamily 1 group I member 2 (Homo sapiens) (O75469 whole entry, looked up): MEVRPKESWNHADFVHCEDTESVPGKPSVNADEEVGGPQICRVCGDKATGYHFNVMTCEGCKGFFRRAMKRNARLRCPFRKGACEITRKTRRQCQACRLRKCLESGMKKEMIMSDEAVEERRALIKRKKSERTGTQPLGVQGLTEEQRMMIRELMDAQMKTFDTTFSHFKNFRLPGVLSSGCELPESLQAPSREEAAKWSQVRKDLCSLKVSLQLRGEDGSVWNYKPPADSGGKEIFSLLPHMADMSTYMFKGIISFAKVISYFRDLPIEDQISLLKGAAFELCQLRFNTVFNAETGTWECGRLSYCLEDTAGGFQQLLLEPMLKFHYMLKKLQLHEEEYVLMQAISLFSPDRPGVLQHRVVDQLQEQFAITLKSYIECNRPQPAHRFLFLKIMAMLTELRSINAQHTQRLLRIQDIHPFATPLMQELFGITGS
Method in brief: (§1)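 Rifampicin-stimulated (2 uM final) hPXR-luciferase HepG2 cells were treated for 24 h with DSNP/TCM substances. Viability came from CellTiter-Fluor fluorescence, reporter activity from ONE-Glo luminescence.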

[4] = Dual reporter qHTS for antagonist of Pregnane X Receptor (hPXR) against the NCATS DSHEA and TCM libraries: Fluorescence Readout (AID 1920061)
Method in brief: as §1

[5] = Primary qHTS for small molecule stabilizers of the endoplasmic reticulum resident proteome: Secreted ER Calcium Modulated Protein (SERCaMP) assay (AID 1508630)
Method in brief: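 GLuc-SERCaMP-expressing SH-SY5Y cells, pretreated 16 h with compound, are challenged with thapsigargin to empty ER calcium stores; after 4 h, coelenterazine is added directly to the medium and luminescence is imaged.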

[6] = qHTS Assay for Identification of Small Molecule Antagonists for Thrombopoietin (TPO) Signaling Pathway (AID 918); details: TPO-dependent cell signaling reporter, antagonist mode; also: potency is read from the fitted curve at half-maximal effect; nearly all actives have a fitted effect of over 60% in size
Method in brief: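 Murine Ba/F3 cells expressing human TPO receptor and a Glycoprotein IIb promoter-luciferase reporter, IL-3-starved overnight, treated with compound plus TPO at EC50 (26 pM final). After 24 h at 37 C, luminescence read to detect inhibitors.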

[7] = tested on: CP262; experiment: qHTS profiling for inhibitors of Plasmodium falciparum proliferation (AID 504749); also: nearly all actives have a fitted effect of over 60% in size; details: P. falciparum in erythrocytes, SYBR Green DNA, 72 h; series mostly up to 28.7 µM
Method in brief: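 P. falciparum-infected erythrocytes (0.3% parasitemia, 2.5% hematocrit) incubated with compound 72 h at 37 C, 5% CO2. Parasite DNA detected by SYBR Green after lysis, overnight at room temperature; normalised to 0.29 uM artemisinin and DMSO.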

[8] = Cytometric Cell-Based qHTS for Inhibitors of the mTORC1 Signaling Pathway in MEF (Tsc2-/-, p53-/-) Cells (AID 2660);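 also: percent of cells above a phospho-rpS6 to PI ratio cutoff in each well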
Method in brief: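 Percent of cells positive for normalized phospho-S6 staining is reported, with the cutoff set from rapamycin (7.5 nM) versus DMSO wells. Tsc2-/-, p53-/- MEFs received compound for 24 hrs.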

[9] = High Content Imaging Cell-Based qHTS for Inhibitors of the mTORC1 Signaling Pathway in MEF (Tsc2-/-, p53-/-) Cells (AID 2666);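 also: percent of cells scored positive for phospho-rpS6 Ser235/236 immunostaining by imaging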
Method in brief: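 Phospho-rpS6 (Ser235/236) immunofluorescence, normalized and scored as % positive cells using rapamycin and DMSO controls, was read in empty-vector Tsc2-/-, p53-/- MEFs after 24 h compound exposure at 37 C; propidium iodide counted cells.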

[10] = High Content Imaging Cell-Based qHTS for Inhibitors of the mTORC1 Signaling Pathway in MEF Cells (AID 2667);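 also: Tsc2-/- p53-/- MEFs stably re-expressing wild-type Tsc2 exposed 24 h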
Method in brief: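 WT MEFs (Tsc2-/-, p53-/- re-expressing Tsc2), in DMEM + 10% FBS, were treated with compound for 24 h at 37 C. Cells were then fixed and stained for phospho-rpS6 Ser235/236 with propidium iodide as cell count. Values are % positive cells, with thresholds set against rapamycin-treated cells.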

[11] = Cytometry Cell-Based qHTS for Inhibitors of the mTORC1 Signaling Pathway in MEF cells (AID 2668);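 also: Tsc2-/- p53-/- mouse embryonic fibroblasts stably re-expressing wild-type Tsc2; percent cells positive for phospho-rpS6 Ser235/236 relative to propidium iodide stain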
Method in brief: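 Tsc2-/-, p53-/- MEFs re-expressing WT Tsc2; cpd 24 hrs, 37 degree Celsius; PFA fix, Alexa-488 p-rpS6 (Ser235/236) Ab 2 hrs RT, PI counterstain; Acumen 488nm scan; p-S6/PI ratio → % positive cells; PI count = viability.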

[12] = biological target: Ubiquitin carboxyl-terminal hydrolase 2 (Homo sapiens) (UniProt O75604); experiment: qHTS Validation Assay for Inhibitors of Ubiquitin-specific Protease USP2a Using CHOP2 as the Reporter (AID 463106)
Chain of Ubiquitin carboxyl-terminal hydrolase 2 (Homo sapiens) (O75604 whole entry, looked up): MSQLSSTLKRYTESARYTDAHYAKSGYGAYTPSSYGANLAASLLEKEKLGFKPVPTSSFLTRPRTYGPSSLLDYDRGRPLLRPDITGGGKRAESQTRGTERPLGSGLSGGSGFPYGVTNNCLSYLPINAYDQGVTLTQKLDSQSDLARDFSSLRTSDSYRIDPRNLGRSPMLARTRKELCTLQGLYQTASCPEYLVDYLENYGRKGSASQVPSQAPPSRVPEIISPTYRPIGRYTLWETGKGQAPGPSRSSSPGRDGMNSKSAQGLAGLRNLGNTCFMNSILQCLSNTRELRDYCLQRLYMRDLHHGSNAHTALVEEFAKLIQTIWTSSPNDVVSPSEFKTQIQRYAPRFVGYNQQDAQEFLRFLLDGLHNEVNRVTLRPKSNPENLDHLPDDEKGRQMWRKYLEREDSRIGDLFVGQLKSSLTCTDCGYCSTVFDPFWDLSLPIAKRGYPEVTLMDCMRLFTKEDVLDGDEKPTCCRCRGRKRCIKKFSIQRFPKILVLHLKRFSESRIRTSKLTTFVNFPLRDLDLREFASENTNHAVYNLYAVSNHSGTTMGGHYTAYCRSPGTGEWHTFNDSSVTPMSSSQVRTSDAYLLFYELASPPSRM
Method in brief: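 USP2 core (10 nM final) was preincubated with compound 30 min at RT in pH 8.0 Tris/CaCl2/beta-ME/CHAPS buffer. Ub-CHOP2 and reporter substrate (25 nM final each) were then added, with fluorescence (Ex 485/Em 531) read after 60 min. Data were normalized to NEM full inhibition and fitted to concentration-response curves.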

[13] = biological target: DNA polymerase III PolC-type (Bacillus subtilis (strain 168)) (UniProt P13267); experiment: qHTS Validation Assay for the Inhibitors of DNA Replication in Gram-Positive Bacteria (AID 485295);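 also: reconstituted holoenzyme with PolC plus beta clamp SSB and primase; PicoGreen fluorescence of double-stranded DNA made on primed circular M13 template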
Chain of DNA polymerase III PolC-type (Bacillus subtilis (strain 168)) (P13267 whole entry, looked up): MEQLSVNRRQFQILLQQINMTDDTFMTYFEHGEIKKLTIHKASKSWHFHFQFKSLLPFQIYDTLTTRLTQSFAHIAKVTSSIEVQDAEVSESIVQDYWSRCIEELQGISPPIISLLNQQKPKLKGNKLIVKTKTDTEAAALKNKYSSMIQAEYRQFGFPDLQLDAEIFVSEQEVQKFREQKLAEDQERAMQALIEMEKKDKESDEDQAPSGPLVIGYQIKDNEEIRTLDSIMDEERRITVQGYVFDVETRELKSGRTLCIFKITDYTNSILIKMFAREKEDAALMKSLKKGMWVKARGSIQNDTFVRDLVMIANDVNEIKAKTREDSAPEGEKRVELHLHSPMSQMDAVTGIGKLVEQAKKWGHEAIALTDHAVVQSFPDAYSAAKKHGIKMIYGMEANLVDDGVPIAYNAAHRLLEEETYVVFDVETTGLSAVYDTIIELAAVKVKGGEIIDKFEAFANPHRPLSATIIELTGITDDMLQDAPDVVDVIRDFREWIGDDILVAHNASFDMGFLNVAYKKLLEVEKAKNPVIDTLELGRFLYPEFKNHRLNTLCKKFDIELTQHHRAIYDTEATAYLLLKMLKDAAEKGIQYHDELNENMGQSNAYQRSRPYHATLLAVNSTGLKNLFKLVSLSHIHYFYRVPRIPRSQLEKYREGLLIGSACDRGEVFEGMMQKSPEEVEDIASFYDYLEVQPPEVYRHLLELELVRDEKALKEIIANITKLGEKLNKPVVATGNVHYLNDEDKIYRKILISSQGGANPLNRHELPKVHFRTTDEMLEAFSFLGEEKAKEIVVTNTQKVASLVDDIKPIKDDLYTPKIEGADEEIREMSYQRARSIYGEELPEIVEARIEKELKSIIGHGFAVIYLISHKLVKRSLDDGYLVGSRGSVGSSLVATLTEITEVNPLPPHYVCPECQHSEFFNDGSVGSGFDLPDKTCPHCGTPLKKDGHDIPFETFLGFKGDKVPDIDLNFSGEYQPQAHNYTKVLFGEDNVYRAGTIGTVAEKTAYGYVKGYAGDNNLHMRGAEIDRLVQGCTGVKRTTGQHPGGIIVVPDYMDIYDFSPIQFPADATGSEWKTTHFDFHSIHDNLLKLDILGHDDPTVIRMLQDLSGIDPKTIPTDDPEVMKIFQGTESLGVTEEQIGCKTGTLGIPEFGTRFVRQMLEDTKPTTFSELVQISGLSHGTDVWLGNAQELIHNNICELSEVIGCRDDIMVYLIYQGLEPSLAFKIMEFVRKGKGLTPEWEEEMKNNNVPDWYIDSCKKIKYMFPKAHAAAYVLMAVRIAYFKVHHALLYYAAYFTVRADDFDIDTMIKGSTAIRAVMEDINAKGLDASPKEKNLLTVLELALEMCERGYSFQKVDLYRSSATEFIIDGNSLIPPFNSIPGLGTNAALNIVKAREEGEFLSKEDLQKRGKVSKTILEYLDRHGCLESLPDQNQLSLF
Method in brief: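 First, compound is mixed with the reconstituted replication complex and held at room temperature. Next, circular single-stranded M13Gori with nucleotides starts synthesis. Finally, PicoGreen in EDTA halts the reaction and stains double-stranded product for fluorescence reading.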

[14] = biological target: Tumor susceptibility gene 101 protein (Homo sapiens) (UniProt Q99816); experiment: qHTS Validation Assay for Iinhibitors of HIV-1 Budding by Blocking the Interaction of PTAP/TSG101 (AID 485342; calls by dose curve)
Chain of Tumor susceptibility gene 101 protein (Homo sapiens) (Q99816 whole entry, looked up, the tested form may be a part): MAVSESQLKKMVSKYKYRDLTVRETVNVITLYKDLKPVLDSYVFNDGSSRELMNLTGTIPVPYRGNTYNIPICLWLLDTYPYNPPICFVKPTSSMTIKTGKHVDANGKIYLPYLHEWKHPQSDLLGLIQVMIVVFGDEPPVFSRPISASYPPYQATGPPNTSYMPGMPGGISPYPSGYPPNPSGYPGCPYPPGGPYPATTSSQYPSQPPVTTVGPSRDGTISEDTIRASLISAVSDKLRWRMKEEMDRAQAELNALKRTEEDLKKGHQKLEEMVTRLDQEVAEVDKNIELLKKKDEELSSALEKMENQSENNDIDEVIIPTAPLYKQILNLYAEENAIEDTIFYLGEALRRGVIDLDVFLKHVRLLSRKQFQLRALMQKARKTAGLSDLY
Method in brief: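 Binding of a FITC-tagged PTAP-motif peptide (50 nM) to the Tsg101 binding domain (10 uM) is monitored by fluorescence polarization. Compounds are pin-delivered before peptide addition, and incubation runs 20 min at room temperature.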

[15] = qHTS Validation Assay to Find Inhibitors of Chronic Active B-Cell Receptor Signaling (AID 485345; active = well fitted curve in the direction sought with a large enough effect in the main read-out, with a control signal flat, not every such curve was filed as active)
Method in brief: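 TMD8 ABC-DLBCL cells stably carrying doxycycline-inducible IkappaBalpha–green luciferase fusion plus unfused red luciferase; compounds 46 uM to 3 nM, 4 h at 37C with doxycycline. Corrected green/red luminescence ratio normalized to 10 uM MG-132 and basal cell wells; curves fitted.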

[16] = biological target: Beta-2 adrenergic receptor (Homo sapiens) (UniProt P07550); experiment: qHTS validation assay of beta-arrestin-biased ligands of beta2-adrenergic receptor (AID 485366)
Chain of Beta-2 adrenergic receptor (Homo sapiens) (P07550 whole entry, looked up): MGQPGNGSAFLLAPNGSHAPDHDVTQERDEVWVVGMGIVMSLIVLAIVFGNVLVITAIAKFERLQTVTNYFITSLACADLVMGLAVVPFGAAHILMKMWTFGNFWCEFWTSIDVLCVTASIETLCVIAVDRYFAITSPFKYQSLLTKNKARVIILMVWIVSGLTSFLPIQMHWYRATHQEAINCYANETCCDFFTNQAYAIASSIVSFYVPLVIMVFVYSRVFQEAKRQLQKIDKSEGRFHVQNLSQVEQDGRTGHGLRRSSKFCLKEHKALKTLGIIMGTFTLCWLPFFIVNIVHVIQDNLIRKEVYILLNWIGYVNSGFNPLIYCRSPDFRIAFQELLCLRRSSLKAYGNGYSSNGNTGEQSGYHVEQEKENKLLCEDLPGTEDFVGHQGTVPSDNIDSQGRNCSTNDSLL
Method in brief: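 Luminescence from a tTA-responsive luciferase, induced when recombinant beta-arrestin is recruited to recombinant beta2-AR, served as the agonism signal. Cells were exposed to compound for 18 hr at 37 degrees C; titrations spanned up to 46 microM.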

[17] = biological target: ATP-dependent 6-phosphofructokinase (Trypanosoma brucei brucei) (UniProt O15648); experiment: qHTS Validation Assay to Find Inhibitors of T. brucei phosphofructokinase (AID 485368); details: T. brucei PFK enzyme assay, qHTS 7-point titration; at 57.5 µM (top of the series)
Chain of ATP-dependent 6-phosphofructokinase (Trypanosoma brucei brucei) (O15648 whole entry, looked up): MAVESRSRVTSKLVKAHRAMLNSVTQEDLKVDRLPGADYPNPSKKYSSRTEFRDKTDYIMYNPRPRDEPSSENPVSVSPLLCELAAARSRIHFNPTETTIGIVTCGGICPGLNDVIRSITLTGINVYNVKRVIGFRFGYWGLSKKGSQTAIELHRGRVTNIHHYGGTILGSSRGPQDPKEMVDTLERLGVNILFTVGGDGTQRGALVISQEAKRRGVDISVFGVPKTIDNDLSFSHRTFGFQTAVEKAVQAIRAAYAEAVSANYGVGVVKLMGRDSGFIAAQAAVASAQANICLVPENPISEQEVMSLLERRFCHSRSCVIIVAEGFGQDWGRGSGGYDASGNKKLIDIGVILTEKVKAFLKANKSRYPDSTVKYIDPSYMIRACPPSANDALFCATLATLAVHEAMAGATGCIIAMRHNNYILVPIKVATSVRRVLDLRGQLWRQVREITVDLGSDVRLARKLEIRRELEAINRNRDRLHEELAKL
Method in brief: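 Activity was normalized between 1x (1.25 nM) PFK wells as no inhibition and enzyme-free wells as full inhibition, from luminescence after ADP-Glo detection of ADP made from 0.5 mM F6P and 0.1 mM ATP over 45 min.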

[18] = biological target: Thioredoxin reductase 1, cytoplasmic (Rattus norvegicus) (UniProt O89049); experiment: qHTS Assay for Substrates of Mammalian Selenoprotein Thioredoxin Reductase 1 (TrxR1) (AID 488772);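 also: NADPH fluorescence in the first read after selenite addition and not the 8 min delta; a drop in NADPH fluorescence below the no-compound background marks a TrxR1 substrate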
Chain of Thioredoxin reductase 1, cytoplasmic (Rattus norvegicus) (O89049 whole entry, looked up): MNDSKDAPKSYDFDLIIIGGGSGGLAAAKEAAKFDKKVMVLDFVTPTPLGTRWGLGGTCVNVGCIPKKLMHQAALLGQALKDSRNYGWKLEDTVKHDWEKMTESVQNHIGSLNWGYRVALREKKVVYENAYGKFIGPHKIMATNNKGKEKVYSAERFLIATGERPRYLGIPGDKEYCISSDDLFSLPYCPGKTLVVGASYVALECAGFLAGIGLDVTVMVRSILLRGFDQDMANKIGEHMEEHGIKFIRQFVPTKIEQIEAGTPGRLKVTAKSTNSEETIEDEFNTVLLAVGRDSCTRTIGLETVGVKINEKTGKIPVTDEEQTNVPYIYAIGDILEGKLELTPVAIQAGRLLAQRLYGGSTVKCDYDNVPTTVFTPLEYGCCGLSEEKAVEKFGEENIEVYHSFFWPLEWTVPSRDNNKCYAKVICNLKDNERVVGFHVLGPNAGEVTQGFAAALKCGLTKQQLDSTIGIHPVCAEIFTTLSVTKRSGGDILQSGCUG
Method in brief: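 Quantitative HTS in Tris-HCl buffer at pH 7.5 with EDTA and Tween-20, using rat TrxR1, 400 uM NADPH and 400 uM selenite (final). A fall in initial NADPH fluorescence relative to background marked substrate behaviour.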

[19] = biological target: Thioredoxin reductase 1, cytoplasmic (Rattus norvegicus) (UniProt O89049); experiment: qHTS Assay for Inhibitors of Mammalian Selenoprotein Thioredoxin Reductase 1 (TrxR1) (AID 488773);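 also: drop in NADPH fluorescence over an 8 min run after selenite addition; nearly all actives have a fitted effect of over 40% in size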
Method in brief: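 Steps: enzyme (90 nM) plus NADPH (400 uM final), 5 min at ~22 deg C; compound added, 15 min; selenite (400 uM final) added; fluorescence followed for 8 min. Concentration-response curves derived from the normalized delta values.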

[20] = biological target: Flap endonuclease 1 (Homo sapiens) (UniProt P39748); experiment: qHTS Validation Assay for the Inhibitors of Human Flap endonuclease 1 (FEN1) (AID 488816)
Chain of Flap endonuclease 1 (Homo sapiens) (P39748 whole entry, looked up): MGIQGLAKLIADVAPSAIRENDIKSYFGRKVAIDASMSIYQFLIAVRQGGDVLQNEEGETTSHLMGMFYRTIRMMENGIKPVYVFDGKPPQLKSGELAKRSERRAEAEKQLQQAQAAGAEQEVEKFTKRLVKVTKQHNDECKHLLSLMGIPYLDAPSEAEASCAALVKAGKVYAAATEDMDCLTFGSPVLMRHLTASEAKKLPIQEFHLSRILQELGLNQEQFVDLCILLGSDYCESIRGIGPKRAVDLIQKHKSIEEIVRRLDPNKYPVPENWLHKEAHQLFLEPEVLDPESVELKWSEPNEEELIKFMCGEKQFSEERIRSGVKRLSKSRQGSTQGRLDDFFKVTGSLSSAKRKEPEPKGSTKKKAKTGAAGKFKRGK
Method in brief: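 Human FEN1 (10 nM) preincubated 15 min at room temperature with compounds, then flap DNA substrate added at 50 nM final. Fluorescence read at 0 and 15 min; concentration-response fitted with four-parameter Hill equation.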

In the case of `N#CC(O[C@@H]1O[C@H](CO[C@@H]2O[C@H](CO)[C@@H](O)[C@H](O)[C@H]2O)[C@@H](O)[C@H](O)[C@H]1O)c1ccccc1` (stereo not given in full), the outcome [1] is reported as “inactive”, the max response [2] is reported as -0.601% and the outcome [3] is reported as “inactive”. The outcome [4] was “inactive”.
For `C=C(C)[C@@H]1CCC(C)=C[C@H]1c1c(O)cc(CCCCC)cc1O`, the outcome [1] was “inactive”, the max response [2] was 0.918% and the outcome [3] was “inactive”. The outcome [4] was “inactive”.
For `O=C1/C(=C\c2ccccc2)C[C@@]2(O)[C@H]3Cc4ccc(O)c5c4[C@@]2(CCN3CC2CC2)[C@H]1O5`, the outcome [5] was “inactive”.
For `CCCCN1C2CCC1CC(OC(c1ccc(F)cc1)c1ccc(F)cc1)C2` (stereo not given), the Potency [6] was 10 µM (active).
In the case of `NCC#Cc1ccccc1`, the Potency [6] is reported as 6.31 µM (active).
For `CC(C)(O)C1C2OC(=O)C1[C@]1(O)C[C@H]3O[C@]34C(=O)O[C@H]2[C@]14C` (stereo not given in full) (tested in a mixture with another compound), the Potency [7] was “inactive”.
For `CC12CCC3C(CCC4=C(O)C(=O)CCC43C)C1CCC2=O` (stereo not given), the outcome [8] was “inactive”, the Potency [9] was “inactive” and the Potency [10] was “inactive”. The Potency [11] was “inactive”, the outcome [12] was “inactive” and the outcome [13] was “inactive”. For the same molecule, the outcome [14] was “inactive”, the outcome [15] was “inactive” and the outcome [16] was “inactive”. The outcome [17] was “inactive”, the outcome [18] was “inactive” and the outcome [19] was “inactive”. The outcome [20] was “inactive”.
In the case of `CC[C@@H](CO)NC(=O)[C@H]1C=C2c3cccc4c3c(cn4C)C[C@H]2N(C)C1`, the outcome [5] is reported as “inactive”.
For `CCCC[N+]1(C)C2CC(OC(=O)C(CO)c3ccccc3)CC1C1OC12` (stereo not given), the Potency [7] was “inactive”.
For `C[C@H]1C2Cc3ccc(O)cc3[C@]1(C)CCN2CC1CC1`, the outcome [8] was “inactive”, the Potency [9] was “inactive” and the Potency [10] was “inactive”. The Potency [11] was “inactive”, the outcome [12] was “inactive” and the outcome [13] was “inactive”. For the same molecule, the outcome [14] was “inactive”, the outcome [15] was “inactive” and the outcome [16] was “inactive”. The outcome [17] was “inactive”, the outcome [18] was “inactive” and the outcome [19] was “inactive”. For the same molecule, the outcome [20] was “inactive”.
